# Screening data deposited in PubChem by Broad Institute.
# A selection: hits, their analogues and other compounds. The true share with any hit is near 2.3%.
# ID4 SMM: binds human ID4 protein on microarray; P47928; small molecule microarray, Flag-ID4 binding, fluorescence F/B; calls only; 31,000 compounds, 1.2% hits; AID 624137; call rule not given here;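 note: a binder raises fluorescence above local background on the spot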
# Target sequence (P47928 whole entry, looked up): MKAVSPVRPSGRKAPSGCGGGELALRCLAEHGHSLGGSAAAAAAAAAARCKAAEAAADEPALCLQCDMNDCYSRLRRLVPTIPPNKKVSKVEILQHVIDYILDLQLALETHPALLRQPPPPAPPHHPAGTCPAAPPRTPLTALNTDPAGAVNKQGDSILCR
# mut p53 react: re-activators of the mutant p53 pathway. 28,000 compounds, 1.5% hits. activation, % at 9.98 µM. SW480 PUMA-promoter luciferase, p53 mutant reactivation. AID 624151; in the data active = activation above about 52%
# * hit, by the source's call; i = inactive; x = no result given; + = active, no number.
SMILES,ID4 SMM,mut p53 react
COc1ccc(OC)c(NC(=O)Nc2cccc(Cn3cccn3)c2)c1,i,12
CC(C)NC(=O)N(C)C[C@@H]1Oc2ccc(N(C)C)cc2CC(=O)N([C@@H](C)CO)C[C@H]1C,i,2
O=C(NCc1ccco1)C1OCCc2ccccc21 (stereo unspecified),i,6
C[C@H](CO)N1C[C@H](C)[C@H](CN(C)C)Oc2ncc(-c3ccc(F)cc3)cc2C1=O,i,2
COc1cc(S(=O)(=O)n2nnc3ccccc32)c(OC)cc1Cl,+,6
Cc1ccc2oc(-c3cccc(NC(=O)COc4ccc(Cl)cc4)c3C)nc2c1,i,66*
CCn1c(SCC(=O)Nc2cc(C)c(Cl)cc2OC)nnc1-c1cnccn1,i,-7
C[C@@H]1CN([C@H](C)CO)C(=O)c2cc(NC(=O)Nc3ccc4c(c3)OCO4)ccc2O[C@@H]1CN(C)Cc1ccncc1,i,-5
CCn1c(SCC(=O)Nc2c(C)cccc2C)nnc1-c1cnccn1,+,-3
CCC(=O)N(C)C[C@H]1Oc2ncc(C#Cc3ccncc3)cc2C(=O)N([C@H](C)CO)C[C@H]1C,i,4
COc1ccc(OC)c(S(=O)(=O)Nc2ccc(O)c(Sc3nc4ccccc4s3)c2)c1,i,-33
CC(C)(C)NS(=O)(=O)c1ccc(NC(=O)CSc2nc3ccccc3s2)cc1,i,1
O=C(Nc1cccc(S(=O)(=O)N2CCOCC2)c1)Nc1cccc(Cl)c1Cl,i,1
O=C(NCc1ccco1)c1ccccc1NC(=O)C1CC(=O)N(c2ccc(Cl)cc2)C1 (stereo unspecified),i,-9
COc1cc(S(=O)(=O)n2cnc3ccccc32)c(OC)cc1Cl,i,-2
O=[N+]([O-])c1ccc(S(=O)(=O)NCCc2nc3ccccc3[nH]2)cc1,i,-13
Cn1nnnc1SCC(=O)Nc1cccc(Cl)c1Cl,i,14
COc1ccc(C(=O)n2nc(-c3ccc(Cl)cc3)nc2NCc2ccco2)cc1OC,i,80*
COC(=O)c1ccc(COc2ccc3c(c2)oc(=O)c2cc(OC)ccc23)o1,i,5
O=C1CC(c2ccc(O)cc2)Oc2ccccc21 (stereo unspecified),i,39
Cc1noc(C)c1NC(=O)Nc1ccc2c(c1)C(=O)N([C@@H](C)CO)C[C@H](C)[C@H](CN(C)C)OCCCC[C@@H](C)O2,i,-2
O=C(C[C@@H]1C[C@H]2c3cc(NC(=O)C4CCOCC4)ccc3O[C@H]2[C@H](CO)O1)NCc1ccc(Cl)cc1,x,0
O=C(Cn1c(=O)oc2ccccc21)Nc1sc2c(c1C(=O)O)CCCC2,+,3
Cc1ccc(N(C(C)C(=O)Nc2ccc(Oc3ccccc3)cc2)S(C)(=O)=O)cc1C (stereo unspecified),i,-3
O=C(CSc1nc2sc3c(c2c(=O)n1Cc1ccco1)CCC3)N1CCCc2ccccc21,i,-12
SMILES,ID4 SMM,mut p53 react
N#Cc1ccc(/C=C/C(=O)NCc2ccccc2)cc1,i,-7
O=C(Nc1ccc(Cl)cc1)Nc1ccccc1C(=O)NCc1ccco1,i,80*
CC(C)n1cnc2c(NCc3ccccc3)nc(NCCO)nc21,i,92*
Cc1nnc(SCC(=O)c2c(C)[nH]c3ccccc23)s1,i,49
C[C@@H]1CN([C@@H](C)CO)C(=O)c2cc(C#Cc3ccncc3)cnc2O[C@H]1CN(C)C(=O)CN(C)C,+,32
CNC[C@@H]1Oc2ccc(NS(=O)(=O)c3ccccc3)cc2C(=O)N([C@@H](C)CO)C[C@H]1C,+,3
O=C(C[C@@H]1C=C[C@H](NC(=O)CC2CC2)[C@@H](CO)O1)NCc1ccc(Cl)cc1,i,x
CC(=O)c1cccc(NC(=O)CNS(=O)(=O)c2ccc(Br)cc2)c1,i,19
Cc1[nH]c2ccccc2c1C(=O)CCC(=O)O,+,-4
COc1ccc(-c2nc(Nc3nc(C)cc(C)n3)n[nH]2)cc1OC,+,85*
C=CCOC(=O)[C@H]1[C@@H]2C(=O)O[C@@H](c3ccccc3)[C@@H](c3ccccc3)N2[C@@H](c2ccc(OCCOC(=O)[C@@H]3C[C@@H]4C(=O)N5CCC[C@H]5C(=O)N4[C@@H]3c3ccc(O)cc3)cc2)[C@]12C(=O)Nc1ccc(I)cc12,+,x
O=C(NCCN1CCOCC1)c1ccc(Cl)c(S(=O)(=O)N2CCOCC2)c1,+,-10
CC(C)c1onc(-c2c(Cl)cccc2Cl)c1COc1ccc(/C=C/c2cccc(C(=O)O)c2)c(Cl)c1,i,67*
Cc1ccc(NC(=O)COc2ccc(Cl)cc2)c([N+](=O)[O-])c1,i,95*
Cc1cc(NC(=O)/C=C\c2ccccc2)nc2c1c(=O)oc1ccccc12,i,-22
COc1ccc(NC(=O)CSc2cc(C)c3cccc(C)c3n2)cc1,i,-60
COc1ccc(NC(=O)C(OC(=O)c2ccccc2)c2cccs2)cc1 (stereo unspecified),i,x
C[C@H]1CN([C@@H](C)CO)C(=O)c2cc(-c3cccnc3)cnc2O[C@H]1CN(C)Cc1ccccc1,i,-1
O=C(c1ccco1)n1nc(-c2ccc(Cl)cc2)nc1NCc1ccco1,i,44
C[C@@H]1CCCCO[C@H](CN(C)C)[C@@H](C)CN([C@@H](C)CO)C(=O)c2cc(NC(=O)Nc3ccc4c(c3)OCO4)ccc2O1,i,-10
COc1cc2c(cc1OC)CN(C(=O)CSc1n[nH]c(N)n1)CC2,+,-2
O=C(N[C@H]1C=C[C@H](CC(=O)N2CCc3ccccc3C2)O[C@@H]1CO)C1CC1,i,x
Cc1ccc(NC(=O)COc2cc(C)c(Br)c(C)c2)c([N+](=O)[O-])c1,i,11
COc1ccc(C2CC(=O)c3ccc(OC)cc3O2)cc1 (stereo unspecified),i,97*
COC(=O)c1ccc(COc2ccc3c(C)cc(=O)oc3c2)o1,i,63*
SMILES,ID4 SMM,mut p53 react
Cc1ccc(-c2cc(C(=O)NCc3ccccn3)no2)cc1,i,48
COC(=O)Cc1c(C)c2cc(Cl)c(OC(C)C(C)=O)cc2oc1=O (stereo unspecified),i,68*
Cc1c(NC(=S)NCc2ccccn2)c(=O)n(-c2ccccc2)n1C,i,0
CCc1ccc(OCCSc2nc(C)cc(=O)[nH]2)cc1,i,59*
Cc1[nH]c2ccccc2c1C(=O)CSc1nnc2ccccn12,i,95*
O=C(CCN1C(=O)c2ccccc2S1(=O)=O)Nc1cccc(Cl)c1Cl,i,-3
COC(=O)CSc1nc(C)cc(C)n1,i,1
O=C(c1cnc2ccccn12)C(F)(F)SCc1c(Cl)cccc1Cl,i,10
CNC[C@@H]1Oc2ccc(NC(=O)Nc3ccc4c(c3)OCO4)cc2C(=O)N([C@@H](C)CO)C[C@H]1C,+,5
O=C(CSc1nc2ccccc2[nH]1)Nc1cccc(Cl)c1Cl,i,0
Cc1ccc(NS(=O)(=O)c2cc(C(=O)NCC3CCCO3)ccc2Cl)cc1C (stereo unspecified),i,-3
Cc1ccc2oc(-c3ccc(NC(=O)Cn4c(=O)oc5ccccc54)cc3)nc2c1,i,60*
COc1ccc(S(=O)(=O)N(C)C[C@@H]2Oc3c(NS(=O)(=O)c4ccccc4)cccc3C(=O)N([C@@H](C)CO)C[C@H]2C)cc1,i,x
COCCNC(=O)COc1ccc(OCCNC[C@@H](O)COc2ccccc2)cc1,i,-13
O=C(NCC[C@H]1CC[C@H](NC(=O)C2CCCCC2)[C@H](CO)O1)c1ccc(F)cc1,i,x
Cc1cc(C)nc(SCc2csc(N)n2)n1,+,9
COc1ccccc1C(=O)n1nc(-c2ccccc2)nc1NCc1ccco1,i,23
